From PubChem BioAssay
Pf Dd2 growth: inhibitors of Plasmodium falciparum Dd2 growth. P. falciparum Dd2 growth, SYBR Green, 72 h. Potency, µM (series often up to 28.9 µM), most hits filed as inhibitors. actives 4.3% (n = 120,000). AID 1347417; active means well fitted inhibition curve with a large enough effect; further: nearly all actives have a fitted effect of over 65% in size
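Readout: SYBR Green fluorescence, 485 nm excitation, 535 nm emission, after ~16 h lysis at 37C. Before that, Dd2-infected red cells (2.5% hematocrit) grew 72 h with compound, 29 uM top final concentration.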
Each line names hits and unclear results; the compound was inactive in the other large screens. Shown is part of a subset that was picked to be rich in hits.

CN1C[C@H](O)C[C@H]1c1nnc2n1CCN(C(=O)c1ccoc1)CC2	none
COc1ccc(NC(=O)CSc2nc3c([nH]c4ccccc43)c(=O)n2C)cc1	none
COc1ccc(C(=O)NC2CCCN(c3cc(-c4ccccc4)[nH]n3)C2)cc1OC (stereo not drawn)	none
NC1CCN(Cc2ccc(C(=O)NCc3ccc(S(N)(=O)=O)cc3)c(=O)[nH]2)C1 (stereo not drawn)	none
Fc1cccc(-n2cc(CN3CCCC4(CCOC4)C3)cn2)c1 (stereo not drawn)	none
O=C(NCCCN1CCCCC1)c1ccc2c(c1)sc1nc(-c3ccc(F)cc3)cn12	Pf Dd2 growth 2.8µM
CCC1=C(C(=O)OC)C(c2ccccc2F)N2C(CC(=O)N3CCCC3)=CSC2=N1 (stereo not drawn)	none
COc1ccc(N(CC(=O)NCCc2ccccc2)S(=O)(=O)c2c(C)nn(C)c2C)cc1	none
O=C(NCC1CC1)c1cn(C2CN(C(=O)NCC3CCCO3)C2)nn1 (stereo not drawn)	none
CCOc1ccc(NC(=O)CSc2nnc(NC(=O)Nc3ccccc3)s2)cc1	none
O=C(Nc1cccc(F)c1)N1Cc2[nH]cnc2C[C@H]1c1nc(-c2ccccc2)no1	none
Cc1ccc(CCNC(=O)C2CCCN(c3nnc(C)c4c(C)n(-c5ccccc5)nc34)C2)cc1 (stereo not drawn)	none
Cc1ccc(CNC(=O)N2CCCC(Cc3nncn3-c3ccccc3)C2)cc1 (stereo not drawn)	none
COC(=O)c1ccc(CN2C(=O)[C@@H]3C[C@@H](O)CN3C3(CN(Cc4ccc(OC)cc4)C3)C2=O)cc1	none
CCc1noc(-c2cccn3c(CNC(=O)COc4ccc(F)cc4)nnc23)n1	Pf Dd2 growth 0.71µM
CCCS(=O)(=O)Nc1ccc2n(c1=O)C[C@H]1C[C@@H]2CN(C(=O)c2ccc(-c3ccccc3)cc2)C1	none
CC(c1cccs1)N(C)Cc1cccc2ccccc12 (stereo not drawn)	Pf Dd2 growth 12.6µM
Oc1ccc(-c2nc(C3CC3)nc3c2CCN(Cc2ccccn2)CC3)cc1	none
Cc1ccc(C)c(Cn2c3ccccc3c3cnn(CC(=O)NCC(C)c4ccccc4)c(=O)c32)c1 (stereo not drawn)	none
COCCn1ncc(N2CCCC(CC(=O)NC3CCCCC3)C2)cc1=O (stereo not drawn)	none
Cc1cc(C)cc(NC(=O)C2CCN(C(=O)c3cnn(-c4ccccc4)c3-n3cccc3)CC2)c1	none
CN(Cc1ccon1)Cc1cc2n(n1)CCN(C(=O)c1ncoc1C1CC1)C2	none
COc1ccc(C(=O)NCC(=O)N2CCCCCCNC(=O)CC2c2ccccc2)c(OC)n1 (stereo not drawn)	Pf Dd2 growth 8.9µM
COc1cccc(CN2CCCC(c3ccc(C(=O)O)cc3)C2)c1OC (stereo not drawn)	none
COc1ccc(Nc2c3c(nc4ccc(NC(=O)c5ccc(F)cc5)cc24)CCCC3)cc1OC	Pf Dd2 growth 3.98µM
COCCOC1CN(C2CCN(Cc3ccc(C)o3)CC2)C12CCCCC2 (stereo not drawn)	Pf Dd2 growth 5µM
CCOCc1nc(C2CCCN(C(=O)Cc3ccc(C)cc3)C2)no1 (stereo not drawn)	none
COc1ccc(OC)c(NC(=O)Cn2cc(C(=O)c3ccc(Cl)cc3)c(=O)c3cc(OC)ccc32)c1	Pf Dd2 growth 8.91µM
CCOc1ccccc1CNC(=O)c1ccc2c(c1)N(Cc1ccc(C)cc1)CCS2	none
OCC(Cc1ccco1)Cn1ccnc1-c1ccccn1 (stereo not drawn)	none
O=C(COc1ccccc1)Nc1ccc2c(c1)CN(CCc1ccc(F)cc1)C(=O)CO2	none
O=C(NC1CCCCCC1)c1ccc2c(c1)sc1nc(-c3ccccc3)cn12	Pf Dd2 growth 10µM
Cc1cc(C)cc(NC(=O)c2cnn(-c3ccc(C)c(C)c3)c2C2CCNCC2)c1	Pf Dd2 growth 3.98µM
Cc1cc(C)cc(-n2c(SCC(=O)Nc3ccc4c(c3)OCCO4)nc3c([nH]c4ccccc43)c2=O)c1	none
CNC(=O)C(C)(C)N1CCC[C@H]1C(=O)NCCN1CCCCC1	none
O=C(N[C@@H]1CCOC[C@H]1O)c1cnn2cc(CCO)cnc12	none
CCN(CC)Cc1cnc2c(C(=O)N3CC[C@H]4CNC[C@H]43)cnn2c1	none
O[C@@H]1C[C@@H](c2nc(-c3ccccc3)no2)N(Cc2cccc(OC(F)(F)F)c2)C1	none
CCc1cccc(NC(=O)N2CCC(OC3CCN(Cc4ccccc4)CC3)CC2)c1	none
Cc1ccc(C(=O)N2CCCC(c3nn[nH]n3)C2)cn1 (stereo not drawn)	none
CN(Cc1cccc2cnccc12)C(=O)c1cc(COc2ccccc2F)[nH]n1	none
C[S+](=O)([O-])c1ccc(-c2ncc3c(n2)OCCN(c2ccccc2)C3=O)cc1	none
O=C(NC1C[C@H]2CC[C@@H](C1)N2C(=O)Cc1cccc(Cl)c1)c1ccncc1 (stereo partly drawn)	none
Cc1ccc(CNC(=O)Cn2c(-c3cccs3)cc3cc(Cl)ccc32)cc1	none
COc1ccc(OC)c(NC(=O)CSc2ccc(-c3cccs3)nn2)c1	none
Cc1ccncc1C(=O)N1CCC(N2CC(OCC3CC3)C23CCCCC3)CC1 (stereo not drawn)	none
CCOc1cc(-c2nnc(SCC(=O)NCc3ccc(C)cc3)nc2-c2ccc(OC)c(OCC)c2)ccc1OC	none
CC(C)Oc1ccc(CNC(=O)Cn2c(-c3cccs3)cc3ccccc32)cc1	none
COCCN1C(=O)c2ccccc2C(C(=O)NC2CCCCC2)C12CCCC2 (stereo not drawn)	none
COCCn1cc(CN2CCN(c3ccccn3)CC2)ccc1=O	none
C=CCNC(=O)c1cccc2c(C)nnn12	none
COCC(=O)NC[C@H]1O[C@H](Cc2cc(CN(C)C)on2)CC[C@@H]1O	none
CCCc1noc(-c2cn(C3CCN(C(=O)c4ccc(OC)nc4OC)CC3)nn2)n1	none
O=C(Nc1cc(F)c(F)c(F)c1)N1CCC(OC2CCN(Cc3ccccc3)CC2)CC1	none
CCCCCC(=O)Nc1nc2c(s1)C[C@@H]1[C@](C)(CO)[C@H](O)CC[C@@]1(C)[C@@H]2CC(=O)NCc1cc(F)cc(F)c1	Pf Dd2 growth 7.94µM
CC(=O)N1CCN(C(=O)C[C@@H]2c3nc(NC(=O)C(C)(C)C)sc3C[C@@H]3[C@](C)(CO)[C@H](O)CC[C@]32C)CC1	none
Cc1cc(C)c2oc(-c3ccc(NC(=O)c4cc(Br)ccc4Cl)cc3)nc2c1	Pf Dd2 growth 10µM
CCCc1noc(-c2ccn3c(CNC(=O)c4ccc(C)cc4C)nnc3c2)n1	none
COc1ccc(NC(=O)C2(C)CCc3cnc(N4CCOCC4)nc32)cc1 (stereo not drawn)	none
O=C(CSc1nc2c([nH]c3ccccc32)c(=O)n1-c1ccccc1)Nc1ccc2c(c1)OCO2	Pf Dd2 growth 11µM
Cc1ccc(NC(=O)Nc2nnc(N(C)Cc3ccccc3)s2)c(C)c1	none
CCOc1ccc(NC(=O)CC2Nc3cccc4cccc(c34)NC2=O)cc1 (stereo not drawn)	none
CC(C)CCNC(=O)N1CCC(Oc2ncccc2C(=O)N(C)C)C1 (stereo not drawn)	none
CCC(=O)N1CCC2(CC1)NCCc1c2[nH]c2ccc(OC)cc12	none
O=C(c1ccc2c(c1)OCO2)N1CCC2(CC(c3cccnc3)=NO2)C1 (stereo not drawn)	none
O=C(Cc1cccc(F)c1)N1CCN(c2cc(-c3cccs3)[nH]n2)CC1	none
